# RGS8-Gao reg – RGS8-Galphao binding modulators, primary screen, biochemical, multiplexed bead flow cytometry; response (percent of control binding), % at 10 µM; Guanine nucleotide-binding protein G(o) subunit alpha (Homo sapiens), P09471; 0.34% of 220,000 active; actives lie on both sides; AID 1423, 2008; in the data active = response below about 60% or above about 140%; inactive = in between;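 note: Galphao activated as the GDP aluminium fluoride complex binding bead-coupled RGS8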
# RGS7-Gao – RGS7-Galphao binding modulators, primary screen, biochemical, multiplexed bead flow cytometry | Guanine nucleotide-binding protein G(o) subunit alpha (Homo sapiens), P09471 | actives lie on both sides | binding response (% of control), % at 10 µM | 0.35% of 220,000 active | AID 1439, 2008; in the data active = binding response below about 49% or above about 150%; inconclusive = no clear call, values can overlap the other calls; inactive = in between;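 note: fluorescent Galphao held in activated GDP-AlF4 state binding bead-coupled RGS7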
# Avidin fluor – green autofluorescence of compounds with avidin beads – biophysical, 488/530 nm, flow cytometry, artefact control, profiling panel; compound fluorescence 488/530 nm; active compounds read high; fluorescence (KMESF) at 10 µM; AID 1775, 2009; 0.38% of 220,000 active; in the data active = fluorescence above about 47
# GSH bead fluor – compound fluorescence on glutathione beads, profiling panel, artefact control, biophysical, 488/530 nm, flow cytometry; AID 1776, 2009; fluorescence (KMESF) at 10 µM; 0.25% of 190,000 active; GSH beads flow cytometry, compound fluorescence 488/530 nm; active compounds read high; in the data active = fluorescence above about 89;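 note: glutathione beads carrying GST-tagged Bcl family fusion proteins plus one bare bead set; values are compound well signal with DMSO vehicle wells as background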
# RGS4-Gao reg – modulators of RGS4 binding to Galphao, primary screen, biochemical, multiplexed bead flow cytometry | Guanine nucleotide-binding protein G(o) subunit alpha (Homo sapiens), P09471 | actives lie on both sides | binding response (% of control), % at 10 µM | 0.33% of 220,000 active | AID 1415, 2008; in the data active = binding response below about 49% or above about 150%; inactive = in between;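 note: fluorescent Galphao activated with aluminum fluoride binding bead-coupled RGS4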
# RGS16-Gao HTS – modulators of RGS16 binding to Galphao, primary screen, biochemical, human proteins, multiplexed bead flow cytometry | binding response (% of control), % at 10 µM | bead-based flow cytometry RGS16-Galphao binding, fluorescence; actives lie on both sides | Regulator of G-protein signaling 16 (Homo sapiens) + Guanine nucleotide-binding protein … | 0.38% of 220,000 active;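 note: Galphao activated by GDP with aluminum fluoride before binding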
# Target sequence (O15492 whole entry, looked up): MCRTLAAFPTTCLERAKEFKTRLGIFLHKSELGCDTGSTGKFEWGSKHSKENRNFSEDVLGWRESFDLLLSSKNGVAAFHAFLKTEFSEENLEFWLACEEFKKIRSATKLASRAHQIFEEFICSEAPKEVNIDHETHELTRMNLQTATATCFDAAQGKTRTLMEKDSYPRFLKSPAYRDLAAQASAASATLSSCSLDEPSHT
# Target sequence (P09471 whole entry, looked up): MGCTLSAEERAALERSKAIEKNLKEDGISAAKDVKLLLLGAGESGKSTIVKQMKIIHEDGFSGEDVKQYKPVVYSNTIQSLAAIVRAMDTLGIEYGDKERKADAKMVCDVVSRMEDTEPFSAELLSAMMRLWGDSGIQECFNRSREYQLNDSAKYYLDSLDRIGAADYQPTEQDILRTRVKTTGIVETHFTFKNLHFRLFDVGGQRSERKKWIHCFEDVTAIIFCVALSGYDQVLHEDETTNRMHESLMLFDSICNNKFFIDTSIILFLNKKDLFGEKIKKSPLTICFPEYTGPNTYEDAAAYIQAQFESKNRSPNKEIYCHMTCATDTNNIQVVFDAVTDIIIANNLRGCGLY
# RGS4-Gao HTS – modulators of RGS–Galpha-o binding, primary screen, biochemical, multiplexed beads, flow cytometry, RGS4/7/8/16/19. shares compounds with RGS16-Gao HTS. multiplexed bead flow cytometry. RGS4–Galpha-o binding response, % at 10 µM. 99% of 1,600 active. AID 1504, 2009;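 note: fluorescently labeled Galpha-o bound to GDP with aluminium fluoride binding biotinylated RGS beads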
# Avidin counter – disruption of biotin probe capture by avidin, counter-screen for RGS protein interaction modulators, biochemical, flow cytometry, bead-based | inhibition, % at 10 µM | shares compounds with RGS16-Gao HTS | 1,700 tested, under 10 active | streptavidin beads, fluorescein-biotin binding;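 active = inhibition above 50%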;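 note: median green fluorescence of gated singlet beads compared with DMSO control wells; 0% = DMSO wells and 100% = complete loss of bead fluorescence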
# RGS8-Gao single – RGS8-Galphao binding modulators, confirmation, biochemical, multiplexed bead flow cytometry, single concentration. binding response (% of control), % at 10 µM. shares compounds with RGS16-Gao HTS. bead-based flow cytometry RGS8-Galphao binding, fluorescence; actives lie on both sides. AID 1836, 2009. 3% of 1,700 active; in the data active = binding response below about 72% or above about 130%; inactive = in between;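 note: Galphao activated as GDP AlF4 complex before binding bead RGS8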
# RGS7-Gao confirm – RGS7-Galphao binding modulators, confirmation, biochemical, multiplexed bead flow cytometry, single concentration; shares compounds with RGS16-Gao HTS; 7.8% of 1,700 active; response (percent of control binding), % at 10 µM; bead-based flow cytometry RGS7-Galphao binding; actives lie on both sides; in the data active = response below about 75% or above about 130%; inactive = in between;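 note: fluorescent Galphao activated with GDP and aluminum fluoride binding bead-coupled RGS7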
# RGS16-Gao conf – modulators of RGS16-Galphao protein binding, confirmation, biochemical, single concentration, multiplexed bead flow cytometry; shares compounds with RGS16-Gao HTS; bead-based flow cytometry; actives lie on both sides; response (% of control binding), % at 10 µM; 4% of 1,700 active; AID 1838, 2009; in the data active = response below about 74% or above about 130%; inactive = in between;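 note: Galphao activated as the GDP aluminium fluoride complex binding bead-coupled RGS16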
# RGS4-Gao single – modulators of RGS4-Galphao protein binding, confirmation, biochemical, single concentration, multiplexed bead flow cytometry. actives lie on both sides. AID 1840, 2009. 4% of 1,700 active. shares compounds with RGS16-Gao HTS. binding response (% of control), % at 10 µM; in the data active = binding response below about 74% or above about 130%; inactive = in between
# RGS19-Gao conf – regulators of RGS19-Galphao binding, confirmation, biochemical, single point, multiplexed bead flow cytometry; shares compounds with RGS16-Gao HTS; bead-based flow cytometry RGS19-Galphao binding; actives lie on both sides; response (percent of control binding), % at 10 µM; 5% of 1,700 active; AID 1841, 2009; in the data active = response below about 50% or above about 160%; inactive = in between;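 note: 100% = no compound control and 0% = blank background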
# Numbers without * were called inactive; ? = inconclusive; / = no result shown; [ ] = dose if it differs, or a comment. Compounds with a hit are over-represented: about 1.2% of the library has one in this group of screens. Unless noted, the rule behind the calls is not given here.
SMILES,RGS8-Gao reg,RGS7-Gao,Avidin fluor,GSH bead fluor,RGS4-Gao reg,RGS16-Gao HTS,Avidin counter,RGS8-Gao single,RGS7-Gao confirm,RGS16-Gao conf,RGS4-Gao single,RGS19-Gao conf,others
CC1=C(C(=O)OCC2CCCO2)C(c2ccsc2)C2=C(CC(C)(C)CC2=O)N1 (stereo not drawn),98,98,15,10,98,103,/,/,/,/,/,/,
O=C(C1CCC(CNS(=O)(=O)c2cccs2)CC1)N1CCCCC1 (stereo not drawn),93,95,4,35,93,55,/,/,/,/,/,/,
O=C1CC(c2ccc(S(=O)(=O)NCCOc3ccccc3)cc2)CN1 (stereo not drawn),/,/,/,33,/,/,2,101,97,100,97,103,
O=C(CSc1ccc2nnc(-c3cccnc3)n2n1)NCc1ccco1,96,97,8,15,100,97,/,/,/,/,/,/,
CC(=O)c1cc2c(cc1NC(=O)Nc1cccc(Cl)c1)OCCO2,101,101,34,11,98,101,/,/,/,/,/,/,
O=C(NCc1ccccn1)C1CCN(Cc2cnn(-c3ccccc3)c2-n2cccc2)CC1,/,/,/,27,136,/,0,96,96,96,96,95,
CC(=O)Nc1nc(C)c(CCCOc2ccc([N+](=O)[O-])cc2)c(=O)[nH]1,103,?,47*,/,153*[activator],128,1,103,108,107,105,95,
O=C(Cn1nnc2ccccc21)N1CCCCC1,108,106,12,13,105,128,/,/,/,/,/,/,
Cc1nn(C(=O)N2CCCCC2)c(C)c1CN1C(=O)c2ccccc2C1=O,/,/,/,12,/,/,0,102,105,103,103,66,
CCN1c2cccc3cccc(c23)S1(=O)=O,131,155*[activator],21,32,155*[activator],152,-1,102,104,103,101,100,
CC(=O)c1cccc(NC(=O)c2ccc3c(=O)n4c(nc3c2)CCCCC4)c1,98,101,19,7,97,93,/,/,/,/,/,/,

# Screening results as filed in PubChem BioAssay.
